From PubChem BioAssay (Tox21)
Values without a mark were called inactive. Active and inactive are the calls of the source. Calls follow the shape of the dose curve; as a rule, active = well fitted curve in the direction sought with a large enough effect in the repeat runs; inconclusive = weak or mixed curves; inactive = flat fitted curve, though single readings scatter.

Assay: qHTS assay to test for compound auto fluorescence at 535 nm (green) in HepG2 cell free culture (AID 720686)
Settings: Cell-free medium, green autofluorescence 485/535 nm; series mostly up to 91.3 µM; fluorescence, % of fluorescein control: at the top concentration
Source text: U.S. Tox21 Program National Center for Advancing Translational Sciences [NCATS] NIH Chemical Genomics Center [NCGC] U.S. Environmental Protection Agency [EPA] National Institutes of Environmental Health Sciences [NIEHS] National Toxicology Program [NTP] U.S. Food and Drug Administration [FDA] Tox21 Assay Overview: Compound auto fluorescence often interferes with screening of the compound library against various biological targets and signaling pathways. Some of these compounds may have fluorophoric properties. Such properties may interfere with the assay outputs resulting in false positives and/or negatives. To decrease such complications and ensure the compound activities are relevant in terms of biological response, the Tox21 10K compound library was screened for auto fluorescence. From the fluorophores used as reporter signals in our screening assays, the auto fluorescence equivalencies of compounds against three fluorophores have been evaluated: Triamterene, Fluorescein and Rose Bengal sodium for blue, green and red fluorescence, respectively. The fluorescence intensities were measured using Excitation/Emission wavelengths at 405/460nm, 485/535nm and 540/590nm for blue, green and red labels, respectively. This assay includes the green fluorescence data.
Tox21 Assay Protocol Summary: 5 uL of culture medium (MEM containing 10% FBS) per well was dispensed into black wall/clear bottom 1536-well plates using a Multidrop Combi Dispenser (ThermoFisher Scientific, Waltham, MA). After 23 nL compound or DMSO vehicle was transferred into assay plate by a pintool work station (Kalypsys, San Diego, CA), fluorescence intensities in the assay plates were measured by an Envision (PerkinElmer, Shelton, CT) plate reader using three labels for measuring blue, green and red fluorescence at […] 460, 535 and 590nm respectively.
% is scaled to controls: 0 for no effect and ±100 for the full control effect.

SMILES | fluorescence, % of fluorescein control | Potency
O=C(O)C1(C(=O)Nc2ccc(Cl)cc2Cl)CC1 | -0.0659% | –
CC(=O)c1cccc([N+](=O)[O-])c1 | 0.0978% | –
CC(=O)[O][Al][O]C(C)=O | – | inactive
CC(=O)c1ccc2c(c1)N(CCCN1CCC(CCO)CC1)c1ccccc1S2 | 0.041% [at 18.6 µM] | –
CN(C)c1ccc(/C=C/c2ccc([N+](=O)[O-])cc2)cc1 | -0.0291% [at 3.72 µM] | –
Cc1c(N)cccc1[N+](=O)[O-] | 1.3e-05% [at 95.7 µM] | –
CCOc1ccc(N)c([N+](=O)[O-])c1 | -0.122% | –
CC[N+]1(CC)CCC(=C(c2ccccc2)c2ccccc2)C1C (stereo not given) | 0.16% [at 46 µM] | –
O=C1c2ccccc2S(=O)(=O)N1CCCCN1CCN(c2ncccn2)CC1 | -0.0379% [at 46 µM] | –
C[N+]1(CC2COC(c3ccccc3)(C3CCCCC3)O2)CCCCC1 (stereo not given) | 0.0656% [at 46 µM] | –
O=C(Nc1ccccc1)c1ccccc1O | 0.0779% | –
CC[N+](C)(CC)CCOC(=O)C(O)(c1ccccc1)C1CCCCC1 (stereo not given) | 0.0414% [at 46 µM] | –
CC(=O)NO | -0.158% [at 46 µM] | –
CCn1cc(C(=O)O)c(=O)c2cnc(N3CCNCC3)nc21 | 0.152% [at 18.6 µM] | –
COc1ccc(C)cc1[N+](=O)[O-] | 0.0191% [at 95.7 µM] | –
OCCNCc1ccccc1 | 0.0316% | –
CCC(C)O (stereo not given) | 0.0166% [at 95.7 µM] | –
CCOC(=O)NCCOc1ccc(Oc2ccccc2)cc1 | -0.0015% | –
COc1ccc(C(=O)Nc2nc3ccccc3c(NCc3ccccc3)c2C#N)cc1 | -0.009% | –
CCCNCC(O)COc1ccccc1C(=O)CCc1ccccc1 (stereo not given) | -0.0098% [at 46 µM] | –

SMILES | fluorescence, % of fluorescein control | Potency
CCOC(=O)COC(=O)c1cc(Oc2ccc(C(F)(F)F)cc2Cl)ccc1[N+](=O)[O-] | 0.0115% | –
c1ccc(C(O[C@H]2CCCN(CCc3ccc4c(c3)OCO4)C2)c2ccccc2)cc1 | 0.211% [at 46 µM] | –
CC(C)(COC(=O)c1ccccc1)COC(=O)c1ccccc1 | -0.0125% | –
O=C(O)C(S)C(S)C(=O)O (stereo not given) | 0.119% [at 46 µM] | –
C=CC1CC2C=CC1C2 (stereo not given) | -0.14% | –
OC(C#CCN1CCCC1)(c1ccccc1)c1ccccc1 | 0.143% [at 46 µM] | –
Brc1c2ccccc2cc2ccccc12 | -0.0271% | –
O=C(OCCCCCCOC(=O)c1ccccc1)c1ccccc1 | 0.0202% | –
OC(CN1CCC(Cc2ccc(F)cc2)CC1)c1ccc(Cl)cc1 (stereo not given) | -0.0005% [at 46 µM] | –
O=C(O)c1ccc(S(=O)(=O)O)cc1C(=O)O | 0.0019% | –
O=CC1CC=CCC1 (stereo not given) | -0.0975% | –
CC/C=C\CCOC(=O)CC | -0.0128% | –
O=C(O)c1ccccc1Cl | -0.0208% | –
COC(=O)c1ccc(I)cc1S(=O)(=O)NC(=O)Nc1nc(C)nc(OC)n1 | -0.0052% | –
CN(C)CCN(Cc1ccccc1)c1ccccn1 | -0.217% [at 46 µM] | –
C=C1C(=C/C=C2\CCC[C@]3(C)[C@@H]([C@H](C)/C=C/[C@@H](O)C4CC4)CC[C@@H]23)C[C@@H](O)C[C@@H]1O | 0.131% [at 46 µM] | –
Cc1ccccc1S(=O)(=O)O | -0.0001% [at 95.7 µM] | –
Cc1nn(C)c(Oc2ccccc2)c1/C=N/OCc1ccc(C(=O)OC(C)(C)C)cc1 | 0.0173% | –
CC1=CCCC(C)(C)C12CCC(C)O2 (stereo not given) | 0.008% | –
CCCCCCCCCOS(=O)(=O)O | -0.0425% | –
